Marburg entry inh – blocks Marburg virus binding to or entry into cells | Marburg virus pseudotyped entry inhibition, cell reporter | Potency, µM (doses to about 37.8 µM), most hits filed as inhibitors | actives 1.8% (n = 300,000); calls by dose curve; tested in HEK293 cells
Shiga toxin inh – blocks Shiga toxin action in Vero cells. Vero cells, Shiga toxin protein synthesis inhibition reporter. inhibition, % at 38.7 µM. actives 9.2% (n = 290,000); in the data active = inhibition mostly above about 28%, no sharp cut-off; inactive = mostly below about 43%
Cycloheximide cs – affects cycloheximide protein synthesis inhibition readout, counter-screen; cell reporter, cycloheximide protein synthesis inhibition counterscreen; max response, %; actives 12% (n = 300,000); in the data active = max response mostly above about 13%, no sharp cut-off; inactive = mostly below about 14%; note: read at 38.3 µM for the half of the compounds with a filed dose
LASV entry inh – Lassa virus entry inhibition | Lassa virus pseudotype entry inhibition, cell reporter | Potency, µM (top dose mostly 37.9 µM), actives largely listed as inhibitors | actives 1.2% (n = 300,000); calls by dose curve; tested in HEK293 cells; note: nearly all actives have a fitted effect of over 50% in size
A number is an active result; – = inactive; ? = inconclusive; · = no result shown. Shown are actives, neighbours in structure and some others; about 12% of the full set was active somewhere.

SMILES	Marburg entry inh	Shiga toxin inh	Cycloheximide cs	LASV entry inh
O=C(NCCc1ccccc1)c1ccc2nc(-c3ccco3)c(-c3ccco3)nc2c1	?	–	–	?
O=C(CCc1nc2ccccc2s1)c1ccccc1	–	–	37	–
O=C(NCc1ccc(Cl)cc1)C(=O)Nc1nccs1	?	–	–	–
Cc1ccc(NC(=O)CS(=O)c2ccccc2N)c(C)c1 (centres undefined)	?	–	38	–
C=CCN(CC=C)CCOc1ccc(C)cc1[N+](=O)[O-]	?	71	26	?
Nc1nonc1C(=O)N/N=C/c1ccncc1	–	–	–	·
CC(=O)c1ccc(OCCCC(=O)N(CCC2=CCCCC2)c2c(N)n(Cc3ccccc3)c(=O)[nH]c2=O)cc1	?	·	·	–
O=C(NCCN1CCOCC1)c1cc(-c2ccc(F)cc2)on1	–	–	–	–
COc1c2c(cc3oc(=O)ccc13)OC(C)(C)C=C2	·	40	20	·
Cc1ccc(C2Nc3ccccc3-n3c(-c4ccccc4)c4c(=O)n(C)c(=O)n(C)c4c32)o1 (centres undefined)	–	·	·	–
CC(=O)c1ccc(NC(=O)c2ccc(C)c(S(=O)(=O)N3CCOCC3)c2)cc1	?	–	–	–
O=S(=O)(NC1=NCCCCC1)c1ccc2ccccc2c1	–	–	23	–
Nc1ccc2ncccc2c1	–	135.7	48.4	–
CNc1ccc(C(=O)N2CCN(S(=O)(=O)c3ccc4c(c3)OCCCO4)CC2)cc1[N+](=O)[O-]	·	–	–	·
c1ccc(-c2csc(-c3cccnc3)n2)cc1	–	88.6	27.8	–
CN(C)c1ccc(-c2nc(-c3cc4cc(Cl)ccc4oc3=O)cs2)cc1	·	·	·	–
CCOC(=O)/C=C1\NC(C)(C)CC2=C1CC(O)=C(OC)C2	–	·	·	·
COc1ccccc1-c1nc(-c2ccncc2)no1	?	79	32	–
CCOCC(=O)Nc1cc(C)on1	·	–	–	·
CCOC(=O)c1c(NC(=O)C(NCCN(C)C)c2ccccc2)sc2c1CCCC2 (centres undefined)	?	–	–	11.2µM
CCCC[C@]12Cc3cc(C#N)ccc3[C@H](O1)c1c(c3ccccc3oc1=O)O2	–	·	·	·
Cc1ccccc1OCC(=O)NCC1CCCO1 (centres undefined)	–	–	–	–
Cc1c(C(=O)N2CCN(C)CC2)oc2ccc(Br)cc12	·	46.3	33.4	·
CCc1cc2c(cc3c(=O)n(CC(=O)NC4CCCCC4)ncn32)s1	–	·	·	·
N[C@H](C(=O)O)[C@@H]1C[C@@H]1C(=O)O	–	·	·	·
SMILES	Marburg entry inh	Shiga toxin inh	Cycloheximide cs	LASV entry inh
CCOC(=O)C1=C(C)NC(=O)C(C(N)=O)C1c1ccccc1 (centres undefined)	–	–	–	–
CSc1ncccc1C(=O)N1CCCC(N2CCN(c3ccccc3F)CC2)C1 (centres undefined)	·	–	–	·
COc1cc(NC(=S)NC(=O)c2c(OC)cccc2OC)ccc1NC(=O)c1cccs1	–	–	–	–
COc1cc(NC(=O)c2ccc3c(c2)OCCO3)ccc1NC(=O)c1cccs1	–	–	22	·
N#Cc1ccc(CSc2nnc(-c3c[nH]c4ccccc34)n2-c2ccccc2)cc1	2.51µM	–	–	?
O=C(COC(=O)c1n[nH]c2ccccc12)NCCc1ccccc1	–	·	·	–
CNC(=O)C(C)c1ncc(C(F)(F)F)cc1Cl (centres undefined)	–	–	–	–
COc1cccc(-c2noc(CCCC(=O)NC3CCCC3)n2)c1	·	–	14.8	·
COc1ccc(C(=O)COC(=O)Cn2cnc3ccccc3c2=O)c(OC)c1	–	·	·	–
Cc1ccc(C)c(C(=O)CSc2nnnn2C(C)C)c1	–	53.7	62.1	–
OC1CCN(c2c3c(nc4cc(-c5ccc(Cl)cc5)nn24)CCC3)CC1	–	–	–	–
CN(c1ccc(C(=O)COC(=O)C2CC2)cc1)S(C)(=O)=O	–	·	·	–
Cc1cc(=O)n2[nH]c(NC(=O)c3cccc(Cl)c3)nc2n1	?	·	·	–
CC(=O)c1ccc(-c2ccccc2)cc1	–	41.8	57.8	–
CCCCC(=O)Nc1cc(C)c(NC(=O)c2cccs2)cn1	–	–	–	–
CN(C)CC(CCC(CN(C)C)C(=O)c1ccccc1)C(=O)c1ccccc1 (centres undefined)	12.6µM	–	–	–
Cc1nc(Nc2nc3ccccc3o2)nc(C)c1C	?	–	–	·
O=C(Nc1ccccc1[N+](=O)[O-])c1cc(S(=O)(=O)N2CCOCC2)cs1	–	–	19	–
CC1(C)Cc2c(cnn2-c2cccc(F)c2)C(NC(=O)Cn2cccn2)C1 (centres undefined)	–	–	19.4	–
CCCOc1ccc2c(CC)cc(=O)oc2c1C	?	–	11.1	–
O=C(Nc1nc(-c2ccccc2)cs1)c1ccccc1F	?	62	41	–

Assay outcomes as filed in PubChem BioAssay.
